Reference: PubChem BioAssay AID1671192 (National Center for Advancing Translational Sciences (NCATS), 2021)
Records with an inconclusive call do not appear. Activity calls are given as the source filed them. The call rests on the fitted dose curve; in most records, active means well fitted curve in the direction sought with a large enough effect; inconclusive means small, poorly fitted or top-dose-only effect, or another doubt; inactive means no such curve, though single readings can be large or run the other way.

What follows are compounds tested against Polyunsaturated fatty acid lipoxygenase ALOX15 (Homo sapiens) (UniProt P16050) (assay: Counterscreen qHTS for inhibitors of human arachidonate 12S-lipoxygenase (ALOX12): ALOX15 Assay). Conditions: purified ALOX15 enzyme activity; series mostly up to 110 µM.
Polyunsaturated fatty acid lipoxygenase ALOX15 (Homo sapiens), sequence (P16050 whole entry, looked up): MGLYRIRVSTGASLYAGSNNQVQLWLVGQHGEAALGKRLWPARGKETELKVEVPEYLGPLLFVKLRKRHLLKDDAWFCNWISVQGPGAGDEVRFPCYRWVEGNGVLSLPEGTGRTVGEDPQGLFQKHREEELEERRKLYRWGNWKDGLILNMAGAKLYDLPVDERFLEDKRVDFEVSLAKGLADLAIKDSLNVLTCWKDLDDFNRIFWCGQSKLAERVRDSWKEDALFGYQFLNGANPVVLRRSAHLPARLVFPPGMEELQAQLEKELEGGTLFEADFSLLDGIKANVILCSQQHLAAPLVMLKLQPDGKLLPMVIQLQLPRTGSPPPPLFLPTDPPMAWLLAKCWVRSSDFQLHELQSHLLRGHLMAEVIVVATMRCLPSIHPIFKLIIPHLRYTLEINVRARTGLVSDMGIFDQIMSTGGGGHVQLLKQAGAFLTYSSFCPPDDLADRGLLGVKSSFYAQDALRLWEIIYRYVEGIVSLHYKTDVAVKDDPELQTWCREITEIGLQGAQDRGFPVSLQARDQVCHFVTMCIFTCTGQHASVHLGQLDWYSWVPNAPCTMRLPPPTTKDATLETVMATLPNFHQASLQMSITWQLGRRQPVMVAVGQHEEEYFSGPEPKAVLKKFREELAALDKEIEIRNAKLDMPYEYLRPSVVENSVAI
How it was run: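 Purified human ALOX15 (15hLO-1) at 40 nM in 25 mM HEPES, 0.01% Triton X-100, pH 7.5, preincubated with compound 15 min at RT. Then 50 uM arachidonic acid for 30 min; hydroperoxide detected by Fe-xylenol orange as the 573/405 nm absorbance ratio.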

SMILES	outcome
Cc1ccc(C(=O)N2CCC(N3Cc4ccccc4C3=O)CC2)cc1	inactive
Cc1noc(C)c1C(=O)N1Cc2ccccc2CC2(CCCN(CC3CCNC3)C2)C1 (stereo not drawn)	inactive
CN1CC(=O)N(C2CCNCC2)Cc2c1ncnc2N1CCC(O)CC1	inactive
COc1ccc2c(c1)CCCN2C1CNC1	inactive
COc1ccccc1CNc1ncnc2c1CN(C1CCCNC1)C(=O)CN2C (stereo not drawn)	inactive
CCC(=O)N1Cc2ccccc2CC2(CCCN(CC3CCNCC3)C2)C1 (stereo not drawn)	inactive
COc1cccc([S+](=O)([O-])N2CC(Oc3ccc(F)c(F)c3)C2)c1	inactive
CC(C)Nc1ncnc2c1CN(C1CCCNC1)C(=O)CN2C (stereo not drawn)	inactive
CCCC(=O)N1Cc2ccccc2CC2(CCCN(CC3CCNC3)C2)C1 (stereo not drawn)	inactive
NCc1ccccc1-c1ccc(O)cc1	inactive
O=C(NC1CCCCC1)N1CCC(c2nnc3n2CCNC3)CC1	inactive
CCc1ccc(S(=O)(=O)c2nnn3c2nc(NCc2ccc(F)cc2)c2ccccc23)cc1	inactive
O=C(c1ccc(C(F)(F)F)cc1)N1CCCC2(CC(c3ccccc3)=NO2)C1 (stereo not drawn)	inactive
N#Cc1ccccc1CN1CCCC12Cc1ccccc1CNC2=O (stereo not drawn)	inactive
N#Cc1cccnc1-c1ccc(C(=O)O)cc1	inactive
O=C1NCc2ccccc2CC12CCCN2Cc1ccsc1 (stereo not drawn)	inactive
O=C(N1CCOCC1)N1CCC(c2nnc3n2CCNC3)CC1	inactive
COCCCNC(=O)c1cc(C2CC2)nc2c1c(C1CCCN1)nn2-c1ccccc1 (stereo not drawn)	inactive
